Activity calls are given as the source filed them. How the source made its calls: active means hit-call score of the fitted dose curve at least 0.9, where 1 is the maximum; inactive means score below 0.9.
Tests used:
Details in all cases: mRNA level, 48 h; actives raise or lower the signal
CYP3A5 (gene 1577) = test: LTEA_HepaRG_CYP3A5: Life Technologies and Expression Analysis (LTEA) Assay for CYP3A5 using HepaRG (AID 2283493)
Outline: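 Human HepaRG hepatic cells receive 48 h chemical treatment at eight concentrations (half-log steps from 100 uM) in 0.5% DMSO. Expression of CYP3A5 is quantified by Fluidigm qRT-PCR and normalized to three reference genes.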

[1] = read-out: Fatty Acid-Binding Protein 1 (FABP1), FABP1 (gene 2168); test: LTEA_HepaRG_FABP1: Life Technologies and Expression Analysis (LTEA) Assay for Fatty Acid-Binding Protein 1 (FABP1) using HepaRG (AID 2283494)
Outline: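 FABP1 expression by TaqMan qRT-PCR, normalised to three housekeeping genes, in HepaRG cells after 48 h chemical treatment. Eight-point half-log series topping at 100 uM in 0.5% DMSO, duplicates; gain or loss fitted relative to vehicle.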

[2] = read-out: Glutathione S-Transferase (GSTA2), GSTA2 (gene 2939); test: LTEA_HepaRG_GSTA2: Life Technologies and Expression Analysis (LTEA) Assay for Glutathione S-Transferase (GSTA2) using HepaRG (AID 2283497)
Outline: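 GSTA2 transcript levels came from Fluidigm TaqMan qRT-PCR normalized to three housekeeping genes, fitted in both directions against DMSO. HepaRG cultures received chemicals for 48 h in serum-free induction medium (0.5% DMSO), 8 half-log concentrations up to 100 uM, duplicate.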

[3] = read-out: Glutamate-cysteine ligase catalytic (GCLC), GCLC (gene 2729); test: LTEA_HepaRG_GCLC: Life Technologies and Expression Analysis (LTEA) Assay for Glutamate-cysteine ligase catalytic (GCLC) using HepaRG (AID 2283498)
Outline: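 Expression by TaqMan qRT-PCR, normalized to three housekeeping genes (ACTB, GAPDH, POLR2A), with up- or down-regulation fitted against DMSO. HepaRG cells dosed in duplicate for 48 h with 8 half-log concentrations up to 100 uM, vehicle 0.5% DMSO.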

[4] = read-out: growth arrest and DNA damage 45 (GADD45G), GADD45G (gene 10912); test: LTEA_HepaRG_GADD45G: Life Technologies and Expression Analysis (LTEA) Assay for growth arrest and DNA damage 45 (GADD45G) using HepaRG (AID 2283499)
Outline: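 Differentiated human HepaRG cells in serum-free induction medium were exposed for 48 h to 8 half-log concentrations up to 100 uM in 0.5% DMSO, in duplicate. GADD45G mRNA was measured by TaqMan qRT-PCR, normalised to ACTB, GAPDH and POLR2A, and fitted bidirectionally against DMSO.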

[5] = read-out: Glutamate-cysteine ligase regulatory (GCLM), GCLM (gene 2730); test: LTEA_HepaRG_GCLM: Life Technologies and Expression Analysis (LTEA) Assay for Glutamate-cysteine ligase regulatory (GCLM) using HepaRG (AID 2283500)
Outline: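 Endpoint is GCLM transcript level by qRT-PCR, normalized to three housekeeping genes, after 48 h chemical exposure of human HepaRG cells (0.5% DMSO vehicle, top 100 uM, half-log dilutions). Fitting was bidirectional relative to DMSO.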

[6] = read-out: Glutathione S-transferase M3 (GSTM3), GSTM3 (gene 2947); test: LTEA_HepaRG_GSTM3: Life Technologies and Expression Analysis (LTEA) Assay for Glutathione S-transferase M3 (GSTM3) using HepaRG (AID 2283501)
Outline: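 Differentiated HepaRG cells in serum-free induction medium were exposed in duplicate for 48 h to 8 half-log concentrations up to 100 uM in 0.5% DMSO. GSTM3 mRNA was measured by TaqMan qRT-PCR, normalized to ACTB/GAPDH/POLR2A, and fitted bidirectionally versus DMSO.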

[7] = read-out: Heat shock 70 kDa protein 1 (HSPA1A), gene 3303; test: LTEA_HepaRG_HSPA1A: Life Technologies and Expression Analysis (LTEA) Assay for Heat shock 70 kDa protein 1 (HSPA1A) using HepaRG (AID 2283502)
Outline: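 Cells were plated and cultured for 48 h, then switched to serum-free induction medium. Chemicals were added at eight half-log concentrations up to 100 uM for 48 h. RNA was then isolated and HSPA1A measured by qRT-PCR with bidirectional curve fitting against DMSO.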

[8] = read-out: Hypoxia-inducible factor 1-alpha (Homo sapiens) (UniProt Q16665); test: LTEA_HepaRG_HIF1A: Life Technologies and Expression Analysis (LTEA) Assay for Hypoxia-inducible factor 1 (HIF1A) Trancription factor using HepaRG (AID 2283503)
Outline: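 HIF1A transcript level read by qRT-PCR (ACTB, GAPDH, POLR2A normalization) after 48 h chemical exposure of HepaRG cultures. Eight half-log concentrations, top 100 uM, 0.5% DMSO vehicle, duplicates; bidirectional curve fit against DMSO baseline.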

[9] = read-out: 3-Hydroxy-3-Methylglutaryl-CoA Synthase 2 (HMGCS2), HMGCS2 (gene 3158); test: LTEA_HepaRG_HMGCS2: Life Technologies and Expression Analysis (LTEA) Assay for 3-Hydroxy-3-Methylglutaryl-CoA Synthase 2 (HMGCS2) using HepaRG (AID 2283504)
Outline: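 Differentiated human HepaRG cells were exposed in duplicate for 48 h in serum-free induction medium to eight concentrations (top 100 uM, half-log steps, 0.5% DMSO). HMGCS2 mRNA was quantified by TaqMan qRT-PCR, normalised to ACTB, GAPDH and POLR2A, then fitted bidirectionally against DMSO.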

HGF (gene 3082) = test: LTEA_HepaRG_HGF: Life Technologies and Expression Analysis (LTEA) Assay for Hepatocyte Growth Facto (HGF) using HepaRG (AID 2283505)
Outline: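 Differentiated human HepaRG cells in serum-free induction medium were exposed in duplicate for 48 h to eight concentrations (top 100 uM, half-log steps, 0.5% DMSO). HGF mRNA was quantified by qRT-PCR, normalized to ACTB, GAPDH and POLR2A.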

[10] = read-out: Insulin Like Growth Factor 1 (IGF1), IGF1 (gene 3479); test: LTEA_HepaRG_IGF1: Life Technologies and Expression Analysis (LTEA) Assay for Insulin Like Growth Factor 1 (IGF1) using HepaRG (AID 2283506)
Outline: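 Cells are thawed, plated and cultured 48 h, then exposed in duplicate to chemical (highest 100 uM, half-log steps, 0.5% DMSO) for another 48 h. Total RNA is analysed by Fluidigm qRT-PCR for IGF1 expression relative to vehicle.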

[11] = read-out: Intercellular Adhesion Molecule 1 (ICAM1), ICAM1 (gene 3383); test: LTEA_HepaRG_ICAM1: Life Technologies and Expression Analysis (LTEA) Assay for Intercellular Adhesion Molecule 1 (ICAM1) using HepaRG (AID 2283507)
Outline: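 Differentiated HepaRG cells in serum-free induction medium were exposed in duplicate for 48 h to eight half-log concentrations up to 100 uM in 0.5% DMSO. Transcript levels were measured by qRT-PCR normalized to ACTB, GAPDH and POLR2A; bidirectional fits relative to DMSO.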

[12] = read-out: Insulin-like growth factor-binding protein 1 (IGFBP1), IGFBP1 (gene 3484); test: LTEA_HepaRG_IGFBP1: Life Technologies and Expression Analysis (LTEA) Assay for Insulin-like growth factor-binding protein 1 (IGFBP1) using HepaRG (AID 2283508)
Outline: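 Differentiated human HepaRG cells in serum-free induction medium were exposed in duplicate for 48 h to eight concentrations, top 100 uM with half-log dilutions, in 0.5% DMSO. Transcript levels came from qRT-PCR normalised to ACTB, GAPDH and POLR2A, fitted bidirectionally against DMSO.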

[13] = read-out: Interleukin 6 (IL6), IL6 (gene 3569); test: LTEA_HepaRG_IL6: Life Technologies and Expression Analysis (LTEA) Assay for Interleukin 6 (IL6) using HepaRG (AID 2283509)
Outline: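 Transcript levels, normalized to three housekeeping genes, were quantified by qRT-PCR after 48 h chemical treatment of HepaRG cells. Eight-point half-log series from 100 uM in 0.5% DMSO, duplicates. Fitted both directions against DMSO baseline.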

[14] = read-out: Interleukin 6 Receptor (IL6R), IL6R (gene 3570); test: LTEA_HepaRG_IL6R: Life Technologies and Expression Analysis (LTEA) Assay for Interleukin 6 Receptor (IL6R) using HepaRG (AID 2283510)
Outline: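 Cells were thawed, plated and cultured 48 h, then medium was changed to serum-free induction medium. Chemicals were added in duplicate (100 uM top, half-log steps, 0.5% DMSO) for 48 h. Lysates were analyzed by qRT-PCR for IL6R expression.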

[15] = read-out: Potassium channel subfamily K member 1 (KCNK1), KCNK1 (gene 3775); test: LTEA_HepaRG_KCNK1: Life Technologies and Expression Analysis (LTEA) Assay for Potassium channel subfamily K member 1 (KCNK1) using HepaRG (AID 2283511)
Outline: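 KCNK1 transcript measured by TaqMan qRT-PCR against three housekeeping genes, after HepaRG cells were treated 48 h with eight half-log concentrations (top 100 uM, 0.5% DMSO). Curves fitted bidirectionally relative to vehicle.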

[16] = read-out: Keratin 19 (KRT19), KRT19 (gene 3880); test: LTEA_HepaRG_KRT19: Life Technologies and Expression Analysis (LTEA) Assay for Keratin 19 (KRT19) using HepaRG (AID 2283512)
Outline: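 Differentiated human HepaRG cells, plated 48 h, were exposed in duplicate for 48 h in serum-free induction medium to eight half-log concentrations up to 100 uM in 0.5% DMSO. KRT19 mRNA was quantified by qRT-PCR, normalized to ACTB, GAPDH and POLR2A, and fitted bidirectionally versus DMSO.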

Measured: outcome

Chain of Hypoxia-inducible factor 1-alpha (Homo sapiens) (Q16665 whole entry, looked up): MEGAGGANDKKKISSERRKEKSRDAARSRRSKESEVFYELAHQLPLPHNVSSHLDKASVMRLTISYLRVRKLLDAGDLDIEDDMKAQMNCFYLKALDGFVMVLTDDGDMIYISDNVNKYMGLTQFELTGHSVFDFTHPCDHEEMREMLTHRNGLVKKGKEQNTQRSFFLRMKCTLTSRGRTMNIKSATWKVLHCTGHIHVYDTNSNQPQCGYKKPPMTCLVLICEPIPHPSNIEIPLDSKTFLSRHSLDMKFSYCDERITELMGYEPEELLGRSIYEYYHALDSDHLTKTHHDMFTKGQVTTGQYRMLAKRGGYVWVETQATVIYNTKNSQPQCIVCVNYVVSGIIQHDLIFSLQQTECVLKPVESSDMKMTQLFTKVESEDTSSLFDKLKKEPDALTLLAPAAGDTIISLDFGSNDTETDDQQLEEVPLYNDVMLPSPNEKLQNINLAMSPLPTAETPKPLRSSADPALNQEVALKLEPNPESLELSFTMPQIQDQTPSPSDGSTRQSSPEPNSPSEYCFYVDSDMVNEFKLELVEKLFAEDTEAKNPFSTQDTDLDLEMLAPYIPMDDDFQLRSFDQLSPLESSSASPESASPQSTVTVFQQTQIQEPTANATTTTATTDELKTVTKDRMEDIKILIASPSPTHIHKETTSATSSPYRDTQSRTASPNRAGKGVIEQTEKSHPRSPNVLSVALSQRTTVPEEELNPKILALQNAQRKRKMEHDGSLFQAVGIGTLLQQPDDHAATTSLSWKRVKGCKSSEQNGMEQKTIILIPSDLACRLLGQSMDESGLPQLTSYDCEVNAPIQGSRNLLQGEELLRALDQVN

c1cc[n+]2c(c1)-c1cccc[n+]1CC2
inactive: CYP3A5 (gene 1577) | [1] | [2] | [3] | [4] | [5] | [6] | [7] | [8] | [9] | HGF (gene 3082) | [10] | [11] | [12] | [13] | [14] | [15] | [16]

— PubChem BioAssay (EPA / NIEHS)
